Data on 8 compounds can be found in PubChem BioAssay (NCI).

Test systems include SK-MEL-2 melanoma; EKVX NSCLC; SN12C renal; UO-31 renal; TK-10 renal; ACHN renal; CAKI-1 renal; A498 renal; CCRF-CEM leukemia; MOLT-4 leukemia; SR leukemia; RPMI-8226 leukemia; OVCAR-8 ovarian; SK-OV-3 ovarian; IGROV1 ovarian; OVCAR-3 ovarian; HS 578T breast; NCI/ADR-RES ovarian; OVCAR-5 ovarian; OVCAR-4 ovarian.
Common to all, as to assay: NCI-60 one-dose screen, 48 h (100 = growth as untreated, 0 = no growth, -100 = all killed)
Conditions in all cases: 10 µM unless noted

Compounds without any hit were thinned out: in the full panel of roughly 83,000, 20% have a hit.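 Step 1: grow cells in 96-well plates. Step 2: add test compound at a single concentration. Step 3: incubate 48 h. Step 4: record percent growth.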 Unmarked numbers belong to inactive results. The source made the active and inactive calls. Rule for the calls: active = growth percent below 10; inactive = the rest.

For the compound `Clc1ccc(-c2nc(-c3cccs3)no2)cc1`, the growth in the assay on SK-MEL-2 melanoma is 103%; in the assay with EKVX NSCLC it was 85.4%; in the assay on SN12C renal, 100%; in the assay with UO-31 renal it was 71.3%; in the assay on TK-10 renal it was 74.6%; in the assay with ACHN renal it was 101%. Also, the growth with CAKI-1 renal is 99.5%; in the assay with A498 renal, 108%; in the assay with CCRF-CEM leukemia it was 91.9%; in the assay with MOLT-4 leukemia, 96.3%; in the assay on SR leukemia, 101%; in the assay with RPMI-8226 leukemia, 95.3%. In addition, the growth in the assay with OVCAR-8 ovarian was 101%; with SK-OV-3 ovarian, 99.2%; with IGROV1 ovarian it was 77.1%; with OVCAR-3 ovarian, 103%; in the assay on HS 578T breast, 99.5%; with NCI/ADR-RES ovarian it was 103%.
For the compound `CCOC(=O)C1C(=O)C=C(c2cc(OC)c(OC)c(OC)c2)CC1c1sc(N(C)Cc2ccccc2)nc1Cl` (centres undefined), the growth in the assay with SK-MEL-2 melanoma was 71.9%; with EKVX NSCLC it was 63.3%; in the assay on SN12C renal it was 80.6%; with UO-31 renal, 53%; in the assay on TK-10 renal, 87.4%; with ACHN renal, 86.8%. Moreover, the growth with CAKI-1 renal was 46.8%; with A498 renal, 86.1%; with CCRF-CEM leukemia, 82%; in the assay with MOLT-4 leukemia, 58.7%; with SR leukemia it was 80.8%; in the assay on OVCAR-8 ovarian, 82%. Besides, the growth with OVCAR-5 ovarian was 101%; in the assay with OVCAR-4 ovarian, 86.8%; in the assay with SK-OV-3 ovarian it was 85.2%; in the assay with IGROV1 ovarian, 95.6%; in the assay with OVCAR-3 ovarian, 91.6%; with HS 578T breast, 55.9%. Besides, the growth in the assay with NCI/ADR-RES ovarian was 86.3%.
On to `Clc1ccc(C2=NN[C@H](c3cn(-c4ccccc4)nc3-c3ccccc3)C2)cc1`, for which the growth was 91.4% in the assay on SK-MEL-2 melanoma; 35.3% with EKVX NSCLC; 51.2% in the assay on SN12C renal; 105% in the assay on UO-31 renal; 99.2% with TK-10 renal; 53.1% in the assay with ACHN renal. Also, the growth is 19.6% in the assay with CAKI-1 renal; 91% with A498 renal; 78.3% in the assay with CCRF-CEM leukemia; 77.9% in the assay with MOLT-4 leukemia; 104% with SR leukemia; 87.5% with RPMI-8226 leukemia. Besides, the growth was 33.6% in the assay with OVCAR-8 ovarian; 68.1% with OVCAR-4 ovarian; 61.6% with SK-OV-3 ovarian; 79.5% in the assay on IGROV1 ovarian; 58.6% in the assay with OVCAR-3 ovarian; 74.2% with HS 578T breast. Also, the growth with NCI/ADR-RES ovarian was 55.9%.
In the case of `CN(C)c1nc(-c2cccs2)n2nc(-c3ccc(Cl)cc3)cc2n1`, the growth in the assay with SK-MEL-2 melanoma is 67%; with EKVX NSCLC, 49.6%; in the assay with SN12C renal, 44.9%; in the assay with UO-31 renal, -63.9% (active); with TK-10 renal, -23.1% (active); in the assay with ACHN renal, -21.1% (active). Further, the growth with CAKI-1 renal was 18.8%; in the assay with A498 renal it was -11.4% (active); in the assay on CCRF-CEM leukemia, 73.8%; in the assay on MOLT-4 leukemia, 82.1%; with SR leukemia it was 58.7%; in the assay with RPMI-8226 leukemia, 74.3%. Also, the growth with OVCAR-8 ovarian was 11.8%; in the assay with OVCAR-4 ovarian, -39.5% (active); with SK-OV-3 ovarian, -54.2% (active); in the assay on IGROV1 ovarian, 11.9%; in the assay on OVCAR-3 ovarian, 14.8%; in the assay on HS 578T breast it was -2.48% (active). Moreover, the growth with NCI/ADR-RES ovarian was 38.3%.
Turning to `c1ccc(-c2ccc(-c3ccccc3)[nH]2)cc1`, the growth with SK-MEL-2 melanoma is 98.7%; with EKVX NSCLC, 75.6%; in the assay on SN12C renal it was 95.5%; in the assay on UO-31 renal, 87%; in the assay with TK-10 renal, 138%; in the assay with ACHN renal, 100%. Besides, the growth was 83.6% with CAKI-1 renal; 63.7% with A498 renal; 90.9% in the assay on CCRF-CEM leukemia; 80.3% with MOLT-4 leukemia; 96.1% in the assay with SR leukemia; 79.7% in the assay with RPMI-8226 leukemia. The growth with OVCAR-8 ovarian was 101%; in the assay with SK-OV-3 ovarian, 107%; in the assay on IGROV1 ovarian, 85.8%; with OVCAR-3 ovarian, 106%; in the assay with HS 578T breast it was 100%; in the assay with NCI/ADR-RES ovarian, 96.4%.
Regarding `Cn1cnc([N+](=O)[O-])c1S(=O)(=O)Oc1ccccc1`, the growth with SK-MEL-2 melanoma is 98.2%; in the assay on EKVX NSCLC, 103%; in the assay on SN12C renal, 99.2%; in the assay with UO-31 renal, 75.1%; with TK-10 renal, 101%; in the assay with ACHN renal, 17.1%. Also, the growth in the assay on CAKI-1 renal was 62.9%; in the assay with A498 renal, 108%; in the assay with CCRF-CEM leukemia, 6.29% (active); in the assay with MOLT-4 leukemia it was 76.5%; in the assay with SR leukemia, 56.1%; with OVCAR-8 ovarian, 100%. The growth is 103% with OVCAR-5 ovarian; 112% with OVCAR-4 ovarian; 101% in the assay with SK-OV-3 ovarian; 85.7% with IGROV1 ovarian; 1.83% (active) in the assay with OVCAR-3 ovarian; 105% in the assay with HS 578T breast.
With `C#CCO[C@H]1CC[C@H](OCC#C)[C@@H]2[C@H]1[C@H]1C[C@@H]3[C@@]4(C)CCC[C@@](C)(C(=O)OC)[C@@H]4CC[C@@]23C=C1C(C)C`, the growth is 85% in the assay on SK-MEL-2 melanoma; 74.4% in the assay on EKVX NSCLC; 86.3% in the assay on SN12C renal; 50.5% in the assay with UO-31 renal; 93.7% in the assay with TK-10 renal; 92.6% in the assay with ACHN renal. In addition, the growth in the assay on CAKI-1 renal was 59.3%; in the assay on A498 renal, 108%; in the assay on CCRF-CEM leukemia, -52.9% (active); in the assay on MOLT-4 leukemia it was 56.2%; in the assay on SR leukemia it was 20.5%; in the assay on RPMI-8226 leukemia it was 11.7%. The growth is 82% in the assay on OVCAR-8 ovarian; 99.3% in the assay with OVCAR-4 ovarian; 88.6% in the assay on SK-OV-3 ovarian; 0.137% (active) with IGROV1 ovarian; 75.4% with OVCAR-3 ovarian; 114% in the assay on HS 578T breast. Also, in the assay with NCI/ADR-RES ovarian, the growth is 71.4%.
Turning to `O=C(Cc1ccc([N+](=O)[O-])cc1)Oc1ccccc1`, the growth in the assay with SK-MEL-2 melanoma was 102%; in the assay with EKVX NSCLC, 128%; in the assay with SN12C renal it was 106%; in the assay with UO-31 renal, 77%; in the assay with TK-10 renal, 104%; in the assay with ACHN renal it was 110%. Besides, the growth was 117% in the assay with CAKI-1 renal; 107% in the assay with A498 renal; 99.3% in the assay on CCRF-CEM leukemia; 108% in the assay with MOLT-4 leukemia; 96.7% with SR leukemia; 107% in the assay with OVCAR-8 ovarian. Besides, the growth with OVCAR-5 ovarian was 115%; in the assay on OVCAR-4 ovarian it was 111%; with SK-OV-3 ovarian, 110%; in the assay on IGROV1 ovarian, 123%; in the assay on OVCAR-3 ovarian, 119%; in the assay on HS 578T breast, 109%. Also, in the assay with NCI/ADR-RES ovarian, the growth is 113%.
